Bioassay records deposited in PubChem by Johns Hopkins Ion Channel Center.
KCNQ2 block: rat KCNQ2 potassium channel inhibitors, primary screen, cell-based, CHO-K1, FluxOR thallium flux, B-score | 20 min; stronger effect = lower value | B-score at 10 µM | 310,000 compounds, 1.1% hits;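 active means fluorescence ratio B-score at most minus 3 library SDs, with starting brightness B-score within 2 library SDs, cut at about -5.5 in these data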
KCNQ2 pot: potentiators of rat KCNQ2 potassium channel; Potassium voltage-gated channel subfamily KQT member 2 (Rattus norvegicus), O88943; CHO-K1 KCNQ2, FluxOR thallium flux fluorescence; stronger effect = higher value; B-score at 10 µM; 310,000 compounds, 0.54% hits; AID 2239, 2010;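 active means fluorescence ratio B-score at least 3 SD of library B-scores, with initial fluorescence B-score within 3 of them, cut at about 5.3 in these data; same plate scores as AID 2156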;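 further: B-score of peak minus minimum over baseline fluorescence ratio after K+ and Tl+ stimulus; positive B-score means potentiation of KCNQ2 with more thallium influx and brighter signal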
* = called active by the depositor; i = inactive; . = not tested or not shown. A selection: hits, their analogues and other compounds. The true share with any hit is near 1.6%.

SMILES	KCNQ2 block	KCNQ2 pot
O=C(Nc1ccc(O)c2c(=O)cc(-c3ccccc3Cl)oc12)c1ccc(F)cc1	i	1.5
O=C(CSc1nnc(CNC(=O)c2c(F)cccc2Cl)o1)NCc1ccccc1	i	0.03
Cc1nnc(SCC(=O)Nc2ccc([N+](=O)[O-])cc2)n1CC1CCCO1 (configuration not stated)	i	0.5
Nc1nc(Nc2ccccc2)nc2ccccc12	i	2.8
COc1ccccc1CN(C)C(=O)c1cc(-c2cc(OC)c(OC)c(OC)c2)nc2ccccc12	i	.
Cc1cc(NC(=O)COc2ccc(C(C)(C)C)cc2)no1	i	1.2
CC(C)(C)C(=O)CSc1nc(N)cc(=O)[nH]1	i	0.06
S=C(NCC1CCCO1)N1CCN(Cc2ccccc2Cl)CC1 (configuration not stated)	i	0.09
Cc1ccc(NC(=O)c2cc(C)nc3ccccc23)c(C)c1	-5.9*	-5.9
CCCCc1ccc(-c2ccc(C)cc2O)nc1	i	3.3
CCCC(C)NC(=O)CN1C(=O)NC2(CCc3ccccc32)C1=O (configuration not stated)	i	1.2
CCCCN(C)CCn1c(=S)[nH]c2cc(OCC)c(OCC)cc2c1=O	i	5.4*
CCc1cc(=O)oc2cc(C)cc(OC(C)C(=O)NC(Cc3c[nH]c4ccc(O)cc34)C(=O)O)c12 (configuration not stated)	i	0.33
O=C(c1cccc(Cl)c1)N1CCC(=O)N(C(COCc2ccccc2)Cc2ccccc2)CC1 (configuration not stated)	-5.8*	-5.8
Cc1ccc(CN2CCC(n3nccc3NC(=O)CCOc3ccccc3)CC2)o1	i	1.4
Cc1ccc(-c2[nH][nH]c(=O)c(=O)c2N=Nc2ccccc2)cc1	i	.
Cc1ccc(S(=O)(=O)N/N=C\c2cn(CC(N)=O)c3ccccc23)cc1	i	.
CC[C@@H]1CC=C[C@H]2[C@H]1C(=O)N(Cc1ccccc1)[C@H]2c1ccc2ccccc2c1	-5.7*	-5.7
COc1ccc(CNCc2cccc(C)c2)cc1	i	0.68
O=S(=O)(Nc1cccc(-n2cnnn2)c1)c1ccccc1C(F)(F)F	i	2.1
O=C(COc1ccccc1)NCCSCc1ccccc1Cl	i	.
C=CCN1C(=S)CC(c2ccccc2)=Nc2ccccc21	-6.7*	-6.7
Cc1ccc(N=Cc2cc(Cl)cc(Cl)c2O)nc1	i	12*
CN(C)CCCNCC(=O)c1c(-c2ccccc2)n(C)c2ccccc12	i	.
Cc1ccc(S(=O)(=O)N(CC(=O)NCc2ccco2)Cc2ccc(F)cc2)cc1	-7.3*	-7.3
SMILES	KCNQ2 block	KCNQ2 pot
NC(=O)c1c(NC(=O)C(=O)N2CCOCC2)sc2c1CCC2	i	.
COc1ccc(Cl)cc1N(CC(=O)NCCSc1ccccn1)S(=O)(=O)c1ccccc1	i	.
CCN(CC)CC(O)CN(c1ccccc1)S(=O)(=O)c1ccc2ccccc2c1 (configuration not stated)	i	2
Cc1cc(C)c2nc(N(CCN(C)C)C(=O)c3ccc4ccccc4c3)sc2c1	-6*	-6
COc1ccccc1NC(=O)COc1ccccc1C(=O)c1cnn(-c2ccccc2)c1	-6*	-6
O=C(NN1CCOCC1)c1ccc(Cl)cc1[N+](=O)[O-]	i	.
Cc1ccc(NC(=O)CS(=O)CC(=O)N(c2ccc(C)cc2)C(C)C(=O)NC2CCCCC2)cc1 (configuration not stated)	i	.
CN1CCN(c2nnc(-c3ccccc3)c(-c3ccccc3)n2)CC1	i	1
CC(c1ccccc1)N(CCC(c1ccccc1)C1CCOC(C)(C)C1)C(=O)c1ccco1 (configuration not stated)	i	.
O=C(NCCc1ccccc1)c1ccc(-c2ccc(F)cc2)o1	-5.8*	-5.8
C/[N+]([O-])=C\c1cccc(OCCN2CCN(c3ncc(C(F)(F)F)cc3Cl)CC2)c1	i	1.3
COC(=O)NNC(=O)C(C)Oc1ccc(Cl)cc1Cl (configuration not stated)	i	.
Nc1[nH]ncc1S(=O)(=O)c1ccccc1	i	.
COc1cc(CC(=O)OCC(=O)N2CCCCC2C)cc(OC)c1OC (configuration not stated)	i	0.83
O=C(CCc1ccccc1)c1ccc2c(c1)OCCCO2	i	.
COc1ccccc1CN1CC(C(=O)N(C)Cc2ccc(C)o2)CCC1=O (configuration not stated)	i	0.39
COc1ccccc1-c1ccc(SCc2cccc(C)c2)nn1	-6.2*	-6.2
CN1CCc2c(n(CC(O)CN(CCO)CCO)c3ccccc23)C1=O (configuration not stated)	i	0.46
COc1c(CC=C(C)C)cc(C2CC(=O)c3c(O)cc(O)cc3O2)c(CC=C(C)C)c1O (configuration not stated)	-5.8*	-5.8
CCc1ccc2c(CN3CCc4ccccc43)cc(=O)oc2c1	-5.6*	-5.6
COc1ccc(CNC(=O)C2CCN(C(=O)[C@@H]3Cc4ccccc4CN3)CC2)cc1	i	.
CCC(=O)N(CCC1(c2ccccc2OC)CCOC(C(C)C)C1)Cc1ccco1 (configuration not stated)	-5.8*	-5.8
Cc1cc(NC(=O)c2ccc3c(c2)C(=O)N(c2cccc(C)c2C)C3=O)no1	i	.
C=CCn1c(=O)c(C(=O)Nc2ccccc2C(=O)OCC)c(O)c2ccccc21	i	.
O=C(COc1ccccc1)Nn1c(-c2ccccc2)nc2ccccc2c1=O	i	1.4
SMILES	KCNQ2 block	KCNQ2 pot
O=C(OCc1nnc(-c2ccccc2)o1)c1ccc(-n2cnnn2)cc1	i	0.35
CCCC(O)(c1ccc(CC)cc1)C(CN1CCOCC1)c1ccccc1 (configuration not stated)	i	.
CN1CCN(C(=O)Cn2ncc3c([nH]c4ccccc43)c2=O)CC1	i	.
Cn1c2ccccc2c(=O)c2ccc(C#CC3(N)CCCCC3)cc21	-7.3*	-7.3
CCOC(=O)C1(Cc2cccc(Cl)c2)CCCN(C(=O)c2c(CC)noc2C)C1 (configuration not stated)	i	.
Cc1cc(C(=O)CSc2nc3ccc(Cl)cc3[nH]2)c(C)n1C	-6.3*	-6.3
Cc1ccc2c(CN3CCCc4ccccc43)cc(=O)oc2c1C	i	.
CCOc1ccc(C(=O)CCN2CCCCCC2)cc1	-6.6*	-6.6
CC(C)CCSc1nc(N2CCOCC2)c2c(c1C#N)CC(C)(C)OC2	-6.5*	-6.5
CCOc1ccccc1NC(=O)NCCCCc1ccccc1	i	.
CN(Cc1ccccc1)C(NC(=O)c1ccccc1)C(Cl)(Cl)Cl (configuration not stated)	-5.8*	-5.8
CCc1cc2c(C)cc(=O)oc2cc1OC(=O)C1CCCN1C(=O)OC(C)(C)C (configuration not stated)	-6*	-6
CCCN1CC(=O)N2Cc3[nH]c4ccccc4c3C[C@H]2C1=O	i	.
OC(CCN1CCOCC1)(c1ccc(Cl)cc1)C1CCCCC1 (configuration not stated)	-5.8*	-5.8
Cn1cc(S(=O)(=O)N2CCCC2)cc1C(=O)NCc1ccccc1Cl	i	.
CCOc1ccc(S(=O)(=O)N(C)c2ccc(OCC(=O)Nc3nc4ccccc4s3)cc2)cc1	-5.9*	-5.9
CC1=C(c2ccccc2)SC2=NCCN21	i	.
Cc1cccc(NC(=S)NNC(=O)c2cc3c(s2)CCC(C)C3)c1C (configuration not stated)	i	8.5*
COc1cccc(OCC(O)CN(CCO)Cc2ccccc2)c1 (configuration not stated)	i	.
CC(C)c1ccc(C2/C(=C(/O)c3ccc(F)cc3)C(=O)C(=O)N2CCCN2CCOCC2)cc1 (configuration not stated)	i	0.39
